Test results as given in ChEMBL document CHEMBL3988442, “University of Dundee, Small-Polar-MMV Screening Library” (2021).
The campaign covered roughly 53,000 compounds. About 900 (1.7%) showed an effect of 50% or more. This is one part of a sample in which strong results are shown more often than they occur.

These compounds were tested on Mycobacterium tuberculosis (assay: Cornell - Phenotypic assay to identify agents that inhibit growth of Mycobacterium tuberculosis). Details: 10 mM as filed; unlikely as a test dose.
Assay type: functional
Set-up: scale not given: direction of the effect not stated beside the values
In the case of `Cc1noc(C)c1CNC(=O)Nc1ccc(N2CCOC(C)C2)cc1` (centres undefined), the “Percent Effect” value is reported as 103.9%. With `O=C(CSC1CCCC1)N1CCN(C(=O)C2CC2c2ccccc2)CC1` (centres undefined) the “Percent Effect” value was 57.68%. In the case of `N#Cc1nc(COc2ccc3c(c2)OCO3)oc1NC1CC1`, the “Percent Effect” value is reported as 0.1825%. With `O=C(NCc1ccccn1)[C@@]12CCO[C@@H]1CCN(Cc1ccccn1)C2.O=C(O)C(F)(F)F.O=C(O)C(F)(F)F.O=C(O)C(F)(F)F` the “Percent Effect” value was -14.31%. For `O=C(CNc1cc(-n2cnnn2)ccc1F)Nc1ccccc1Cl`, the “Percent Effect” value was 96.42%. With `COCC(=O)N1CCCC(C(=O)N(C)CCn2ccnc2C)C1` (centres undefined) the “Percent Effect” value was -64.71%. With `O=S(=O)(c1cccnc1)N1CCN(Cc2nc(-c3ccco3)cs2)CC1` the “Percent Effect” value was 31.36%. `Cc1cc2nc(C(C)C)cc(N3CCC(O)CC3)n2n1` was tested, and the “Percent Effect” value was 7.748%. For `CC[C@H]1CN(C(=O)c2cccc(-n3cnnc3)n2)CC[C@@]1(C)O`, the “Percent Effect” value was -27.2%. In the case of `Cn1ncc2c(NCC3CCCN3c3cccnn3)ncnc21` (centres undefined), the “Percent Effect” value is reported as 19.68%. In the case of `Cc1occc(=O)c1OCC(=O)N1CCN(c2ccccc2)CC1`, the “Percent Effect” value is reported as 32.32%. For `Cc1nn(C)cc1CN1CCCC1c1cccc(Nc2nccs2)n1` (centres undefined), the “Percent Effect” value was 56.13%. In the case of `CNc1ncc(CN(C)c2nccc(CCC(F)(F)F)n2)cn1`, the “Percent Effect” value is reported as 50.32%. `O=C(CCn1cc(Cl)cn1)N1CCN(CC2CC2)[C@@H]2CS(=O)(=O)C[C@@H]21` was tested, and the “Percent Effect” value was -27.81%. In the case of `COc1ccc(NC(=O)Cn2nc(C)c(C(C)=O)c2C)cc1`, the “Percent Effect” value is reported as 109.6%. For `CCCn1nnnc1CN(c1ccc(N2CCOCC2)cc1)C(C)C`, the “Percent Effect” value was 100.7%. In the case of `O=C(Nc1ccc(Br)cc1F)c1cc(CN2CCOCC2)on1`, the “Percent Effect” value is reported as 74.1%. In the case of `CC(=O)N1CCC[C@@H](NCc2ccc(F)cc2)[C@@H]1c1ccc(C)s1`, the “Percent Effect” value is reported as 1.669%. In the case of `CCOc1ccccc1CNC(=O)c1cnn(CC)c1C(F)(F)F`, the “Percent Effect” value is reported as 4.777%. For `Cc1cn2c(n1)CCC(NC(=O)c1[nH]nc(C)c1Br)C2` (centres undefined), the “Percent Effect” value was -35.87%. In the case of `CNc1nc(C(=O)NCc2cccnc2N(C)C2CCCCC2)cs1`, the “Percent Effect” value is reported as 51.53%. For `CNC(=O)C1CCCN1C(=O)NCCCc1cccc(F)c1` (centres undefined), the “Percent Effect” value was 3.774%. In the case of `O=C(O)C(F)(F)F.c1cc(-c2ccc3c(c2)CCC32CCN(c3nncs3)CC2)ccn1`, the “Percent Effect” value is reported as 20.52%. In the case of `CCOc1cccc2c1OCC(C(=O)NS(=O)(=O)c1cncc(Br)c1)=C2`, the “Percent Effect” value is reported as 44.21%. For `Cc1noc(-c2cnc(NC3CC3)nc2-c2ccco2)c1C`, the “Percent Effect” value was 21.85%. In the case of `O=C(NC1CCN(Cc2cccc3c2OCCO3)CC1)c1cccs1`, the “Percent Effect” value is reported as -12.52%. In the case of `COc1ncc(-c2cc(NCCN(C)C)nc3[nH]ccc23)c(OC)n1`, the “Percent Effect” value is reported as -22.77%. In the case of `O=S1(=O)C[C@@H]2[C@H](C1)N(Cc1cc(Cl)cc(Cl)c1)CCN2CC1CC1`, the “Percent Effect” value is reported as 85.08%. In the case of `CC(C)CCNC(=O)c1csc(NC2CC2)n1`, the “Percent Effect” value is reported as 27.3%. In the case of `OCCNc1nc(NCCc2ccccc2)nc2nccnc12`, the “Percent Effect” value is reported as 11.82%. `CS(=O)(=O)CCCC(=O)Nc1cc(-c2cccc(F)c2F)n[nH]1` was tested, and the “Percent Effect” value was -2.681%. `COc1ccc(S(=O)(=O)Nc2cnc(N(C)C)nc2)cc1` was tested, and the “Percent Effect” value was -14.34%. For `CC(C)CCc1n[nH]c(C(=O)O)c1Br`, the “Percent Effect” value was 50.18%. With `Cc1ccc(-n2cnnn2)cc1NCC(=O)Nc1cc(F)ccc1F` the “Percent Effect” value was 11.17%. For `CC(C)CN1C[C@H](COCc2ccccc2)Oc2ncccc2C1=O`, the “Percent Effect” value was -10.08%. For `Cc1nc(C)c(C(=O)N2CCCC2(C)C(=O)NC2CCCC2)s1` (centres undefined), the “Percent Effect” value was -2.69%. In the case of `Cc1ccccc1C(=O)N1CC[C@H](O)[C@@H](N2CCOCC2)CC1`, the “Percent Effect” value is reported as 45.8%. `Cc1cc(C)c(C(=O)N(C)CCN(C)C(=O)c2[nH]c(C)cc2C)[nH]1` was tested, and the “Percent Effect” value was 1.614%. `N[C@H]1CC[C@@H](n2cc(C(=O)NC3COc4ccccc43)nn2)CC1` (some centres undefined) was tested, and the “Percent Effect” value was 8.791%. In the case of `Cc1ccc(C2CSCCN2C(=O)c2cc(C(N)=O)cs2)o1` (centres undefined), the “Percent Effect” value is reported as 23.87%. In the case of `O=C(c1ccoc1)N1CCCn2cnc(COCC3CC3)c2C1`, the “Percent Effect” value is reported as 7.498%. For `CCC(C(=O)Nc1ccc2nc(C)oc2c1)N1CCCC1=O` (centres undefined), the “Percent Effect” value was -18.53%. With `CCC(CN1CCCC1)n1cncc1-c1cnn(-c2ccc(F)cc2)c1.Cl` (centres undefined) the “Percent Effect” value was 20.09%. `COc1ccc(C(=O)N2CCOC(Cc3cccc(C(F)(F)F)c3)C2)o1` (centres undefined) was tested, and the “Percent Effect” value was 107.3%. In the case of `CN1C(=O)C2(CC(=O)Nc3c2cnn3C(C)(C)C)c2ccccc21` (centres undefined), the “Percent Effect” value is reported as 16.17%. With `Cn1ccnc1CNC1CCCOc2c1ccc1ccccc21` (centres undefined) the “Percent Effect” value was 21.15%. `Cc1cc(-c2cnc(NC3CCCC3)nc2-c2ccoc2C)on1` was tested, and the “Percent Effect” value was 18.15%. With `Cc1nn2c(=O)/c(=C\c3cccs3)sc2nc1=O` the “Percent Effect” value was 10.56%. `O=C(c1cccc2[nH]ncc12)N1CCCC1c1noc(C2CC2)n1` (centres undefined) was tested, and the “Percent Effect” value was 0.6634%. For `O=C(c1ccc(S(=O)(=O)N2CCSCC2)cc1)N1CCC(O)C1` (centres undefined), the “Percent Effect” value was 10.6%. `Cc1cc(C)cc(C(=O)N2CCN(C(=O)N(C)C)CC2(C)C)c1` was tested, and the “Percent Effect” value was 26.69%. For `COc1cccc(N2CCN(Cc3ccc4ccn(C)c4c3)CC2=O)c1`, the “Percent Effect” value was 57.23%. In the case of `CCc1c(O)nc(SCC(=O)c2ccccc2)n(-c2ccccc2)c1=O`, the “Percent Effect” value is reported as 13.57%. In the case of `c1ccc(-c2nc3c(c(NCCc4c[nH]cn4)n2)CCNC3)cc1`, the “Percent Effect” value is reported as 96.35%. In the case of `COc1cccc2cc(CNCc3ccc(N4CCCC4)nc3)oc12`, the “Percent Effect” value is reported as -14.56%. `COCCN1C[C@@H]2[C@@H](OC)CCN(S(=O)(=O)c3cccnc3)[C@@H]2C1.O=C(O)C(F)(F)F.O=C(O)C(F)(F)F` was tested, and the “Percent Effect” value was 21.64%. With `Cc1nc(CNc2nc3c(s2)c(C)nn3C)cs1` the “Percent Effect” value was 88.41%. With `CCCN1CCC(c2nc3ccc(-c4ccncc4)cn3n2)CC1.O=C(O)C(F)(F)F.O=C(O)C(F)(F)F` the “Percent Effect” value was -17.17%. `CCn1nnc(NCc2ccc(-c3ccc(Br)cc3)o2)n1` was tested, and the “Percent Effect” value was 69.94%. For `COCCNC(=O)Nc1ccc(C(=O)N2CCSCC2)cc1C`, the “Percent Effect” value was -6.31%. `c1cc(N2CCOCC(Cc3ccc4[nH]ccc4c3)C2)ncn1` (centres undefined) was tested, and the “Percent Effect” value was 9.694%. For `Cc1cccc(SC2CCN(C(=O)CCCS(N)(=O)=O)CC2)c1`, the “Percent Effect” value was 37.58%. With `O=C(c1cc(C2CCCC2)no1)N1CC(O)C1` the “Percent Effect” value was 18.4%. With `c1cncc(CNc2ccccc2-c2nn[nH]n2)c1` the “Percent Effect” value was 72.98%. `Cc1cc(-c2ccccc2Cl)nc(N)n1` was tested, and the “Percent Effect” value was 22.73%. With `COc1ccc([C@@H]2CN(Cc3ccncc3)C[C@H]2c2cc[nH]n2)cc1.O=C(O)CC(O)(CC(=O)O)C(=O)O` the “Percent Effect” value was 34.94%. `CC(C(N)=O)N1CCN(c2ncc(Cl)cn2)CC1` (centres undefined) was tested, and the “Percent Effect” value was -8.902%. In the case of `CS(=O)(=O)N1CCCCCC1c1cc(-c2ccc(F)cc2)no1` (centres undefined), the “Percent Effect” value is reported as 7%. For `Cn1ccc(NC(=O)Cc2ccccc2F)n1`, the “Percent Effect” value was -2.791%. With `Cc1cc(C)n(CC2CCCN2C(=O)c2ccc3nnc(C)n3c2)n1` (centres undefined) the “Percent Effect” value was 12.74%. For `O=C(NS(=O)(=O)c1cc(Cl)sc1Cl)c1cccc2c1OCCO2`, the “Percent Effect” value was 1.673%. For `CC(Nc1nc(-c2ccccc2)nc2c1CCNCC2)c1nccs1` (centres undefined), the “Percent Effect” value was 28.69%. With `COc1cccc(C(C)N2CCN(S(C)(=O)=O)CC2)c1` (centres undefined) the “Percent Effect” value was -32.99%. For `CC(NC(=O)N1CCNC(=O)CC1)c1ccc(OC(F)F)cc1` (centres undefined), the “Percent Effect” value was -26.09%. In the case of `Cc1cccc(NC(=O)c2csc(NCC(C)C)n2)n1`, the “Percent Effect” value is reported as 22.32%. `O=C(O)c1csc(S(=O)(=O)Nc2c(F)cccc2-n2cccn2)c1` was tested, and the “Percent Effect” value was -80.25%. `O=C(Nc1ccccc1OC1CCOC1)c1[nH]nc2c1CCCC2` (centres undefined) was tested, and the “Percent Effect” value was 80.23%. In the case of `Cl.NC(CC1CCCC1)c1ccccc1` (centres undefined), the “Percent Effect” value is reported as 23.09%. With `CCCc1cc(=O)[nH]c(-n2nc(-c3cccs3)cc2N)n1` the “Percent Effect” value was 94.38%. In the case of `Cc1noc(C)c1-c1cc(CCC2CN(C(=O)C(C)C)CCO2)ncn1` (centres undefined), the “Percent Effect” value is reported as 37.61%. `COc1ccccc1C1CCN(C(=O)CN2C(=O)OC(C)(C)C2=O)CC1` was tested, and the “Percent Effect” value was 53.49%. `O=C(c1cc(F)ccc1O)N1CCN(C2CCOCC2)CC1` was tested, and the “Percent Effect” value was 23.2%. For `CSc1ncccc1C(=O)NCC(c1ccco1)N(C)C` (centres undefined), the “Percent Effect” value was 23%. With `COC(=O)C(NC(=O)COC1CCCCC1)c1ccccc1` (centres undefined) the “Percent Effect” value was 43.33%. For `c1cnc(N2CCOCC3(CCCN(c4nncs4)C3)C2)cn1` (centres undefined), the “Percent Effect” value was -8.424%. In the case of `CCc1noc(C(C)N2CCN(CC(=O)N3CCOCC3)CC2)n1` (centres undefined), the “Percent Effect” value is reported as 11.6%. `O=C(Nc1nc(-c2ccccc2)ns1)N1CCC(F)CC1` was tested, and the “Percent Effect” value was 13.41%. `CC(C)[C@H]1CN(Cc2ccncc2)C[C@@H]1NC(=O)C1(C#N)CCOCC1` was tested, and the “Percent Effect” value was 8.101%. For `CN(C)C(CNC(=O)c1cccc(C(N)=O)c1)c1ccccc1Cl` (centres undefined), the “Percent Effect” value was -40.94%. `COCC(=O)N1C[C@@H](c2cccc(F)c2)[C@H]2[C@H]1CCCCCN2C(C)=O` was tested, and the “Percent Effect” value was -30.92%. With `CNC(=O)c1coc(-c2csc(C)n2)c1` the “Percent Effect” value was 11.85%. In the case of `Cn1cccc1C(=O)N1CCC2(CC1)CN(S(C)(=O)=O)c1ccccc12`, the “Percent Effect” value is reported as 9.432%. With `Cc1ncsc1C(=O)N1CCCC(n2cncn2)C1` (centres undefined) the “Percent Effect” value was -11.33%. With `CCCn1c(C)c(CC(=O)NCC(C)O)c2c1CC(C)(C)CC2=O` (centres undefined) the “Percent Effect” value was 21.56%. `CN(C)CCN(C)c1ccc(-c2nc(COc3ccccc3)no2)cn1` was tested, and the “Percent Effect” value was 54.95%. In the case of `Cc1cc(C)n(CC2CN(CC(=O)NC3CCCCC3)CCO2)n1` (centres undefined), the “Percent Effect” value is reported as -10.09%. With `Cc1cnc(C(=O)N2CCCC3(CCN(c4cnn(C)c4)C3=O)C2)cn1` (centres undefined) the “Percent Effect” value was -8.899%. With `Cc1nn(C2CCS(=O)(=O)C2)c(O)c1CCc1ccccc1` (centres undefined) the “Percent Effect” value was 6.158%. With `CC(C)Nc1cc(-c2c[nH]nc2C2CCN(C(=O)C3CCC3)C2)ccn1` (centres undefined) the “Percent Effect” value was 58.28%. `O=C(O)c1ccccc1-c1cnc(CNC(=O)C2CCOCC2)nc1` was tested, and the “Percent Effect” value was -26.12%. For `Cc1ccc(C(=O)N2CC(Oc3ccccc3C)C2)s1`, the “Percent Effect” value was 67.58%. In the case of `Cc1c(CN2C[C@@H](O)[C@H](Oc3cccc(F)c3)C2)cnn1C`, the “Percent Effect” value is reported as -27.75%. With `CCc1cc(N(C)Cc2ccno2)n2nc(C)c(C)c2n1` the “Percent Effect” value was 28.15%. In the case of `Cc1ccc(CSc2nc(N)cc(NCCC(N)=O)n2)cc1`, the “Percent Effect” value is reported as 44.65%.
